Hits are enriched below; roughly 2.3% of the tested compounds scored in any of these assays.
PP1 inh – PP1-alpha phosphatase inhibitors, primary screen, counter-screen for PP5 inhibitor project, biochemical, fluorescence, OMFP substrate, single point; Serine/threonine-protein phosphatase PP1-alpha catalytic subunit (Homo sapiens), P62136; purified PP1alpha; inhibition, % at 6.7 µM; hit rate 0.9% among 320,000; AID 2235, 2010;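 active = inhibition above the mean inhibition of all tested compounds plus 3 SD, computed separately for each screening campaign, cut at about 15% in these data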
Target sequence (P62136 whole entry, looked up): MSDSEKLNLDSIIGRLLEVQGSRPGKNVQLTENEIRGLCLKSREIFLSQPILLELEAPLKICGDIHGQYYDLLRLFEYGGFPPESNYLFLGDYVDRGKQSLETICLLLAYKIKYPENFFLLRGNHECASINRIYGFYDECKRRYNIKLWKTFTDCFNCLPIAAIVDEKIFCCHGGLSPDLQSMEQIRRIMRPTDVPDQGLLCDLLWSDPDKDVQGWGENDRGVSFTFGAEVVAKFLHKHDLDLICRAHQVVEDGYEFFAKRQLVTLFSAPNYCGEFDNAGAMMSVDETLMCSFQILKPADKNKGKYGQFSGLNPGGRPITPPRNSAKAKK
EBNA-1 inhibitor – EBNA-1 DNA-binding inhibitors, primary screen, biochemical, fluorescence polarization. inhibition, % at 14.8 µM. hit rate 0.34% among 300,000. AID 1950, 2009; in the data active = inhibition above about 28%
MsrA inhibitor – bovine MsrA enzyme inhibitors, primary screen, biochemical, absorbance, HTS. AID 651718, 2012. inhibition, % at 15.5 µM. hit rate 0.75% among 360,000. purified bovine MsrA, absorbance read-out; in the data active = inhibition above about 4.5%;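 note: 0% = vehicle wells with enzyme and 100% = reference inhibitor wells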
PP5 primary – PP5 phosphatase inhibitors, primary screen, biochemical, fluorescence; purified PP5c, OMFP substrate fluorescence; inhibition, % at 6.7 µM; hit rate 0.18% among 320,000; AID 1987, 2009;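 active = inhibition above the campaign's mean inhibition across all tested compounds plus 3 SD, cut at about 9.5% in these data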;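 note: 0% = DMSO only and 100% = 100 µM cantharidin control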
ZTA counter – blocks Epstein-Barr virus ZTA, an EBNA-1 counter-screen; hit rate 0.15% among 320,000; P03206; inhibition, % at 11 µM; ZTA-DNA binding, fluorescence polarization; in the data active = inhibition above about 33%
Target sequence (P03206 whole entry, looked up): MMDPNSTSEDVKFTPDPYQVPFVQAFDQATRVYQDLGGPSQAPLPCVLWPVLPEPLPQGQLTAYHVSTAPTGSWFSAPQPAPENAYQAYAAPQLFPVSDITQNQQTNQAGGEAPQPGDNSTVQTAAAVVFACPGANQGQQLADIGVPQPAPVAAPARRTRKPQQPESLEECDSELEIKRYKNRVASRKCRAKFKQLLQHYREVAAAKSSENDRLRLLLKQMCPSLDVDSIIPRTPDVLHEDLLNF
bovine MsrA act – bovine MsrA enzyme activators, primary screen, biochemical, absorbance, HTS; purified bovine MsrA, absorbance read-out; activation, % at 10.6 µM; hit rate 0.3% among 360,000; in the data active = activation above about 7.5%;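 note: 0% = vehicle and 100% = reference activator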
PP1 inh confirm – PP1 phosphatase inhibitors, confirmation, biochemical, fluorescence, OMFP substrate, triplicate. shares compounds with PP1 inh. hit rate 52% among 1,900. inhibition, % at 6.7 µM. purified PP1alpha;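 active = mean PP1 inhibition above a set limit taken from the earlier primary screen, cut at about 15% in these data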
PP5 inh counter – PP5 phosphatase inhibition by PP1 hits, confirmation, counter-screen for PP1 inhibitor project, biochemical, fluorescence, triplicate. shares compounds with PP1 inh. purified PP5c, OMFP fluorescence. inhibition, % at 6.7 µM. hit rate 4% among 1,900. AID 2360, 2010;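 active = mean PP5 inhibition over triplicate wells above about 9.5% taken from the earlier PP1 screen, limit read from the data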
* marks the source's active call; other numbers are inactive results; · = no result given.

SMILES | PP1 inh | EBNA-1 inhibitor | MsrA inhibitor | PP5 primary | ZTA counter | bovine MsrA act | PP1 inh confirm | PP5 inh counter
O=C(O)CC1(CC(=O)Nc2ccc(F)c(Cl)c2)CCCCC1 | -5 | -18 | -1 | 2 | -6 | -11 | · | ·
CC(NC(=O)C1CC1)C(c1cccs1)N1CCN(c2ccccc2)CC1 (configuration not stated) | 47* | 3 | 1 | 0 | -4 | -1 | -3 | -5
CCC[N+]1(CC#CC(O)(c2ccccc2)C2CCCCC2)CCCCC1 (configuration not stated) | -9 | -12 | 0 | 2 | 3 | -2 | · | ·
CC1CCCCN1S(=O)(=O)c1ccc(C(=O)Nc2nnc(-c3ccccn3)o2)cc1 (configuration not stated) | 23* | -7 | 4 | 4 | -15 | -3 | 22* | 1
CC(=O)NNC(=O)c1cc2c3ccccc3n(C)c2s1 | -4 | 7 | 4 | 0 | -6 | -10 | · | ·
COc1cc(OC)nc(NC(=O)CS(=O)(=O)c2ccccc2)n1 | 30* | 3 | 0 | 0 | -14 | -10 | -3 | -1
CC(C)CN1C(=O)c2ccccc2C1(O)Cc1ccccc1 (configuration not stated) | 1 | -8 | 0 | 2 | -10 | -5 | · | ·
COc1cccc(C(=O)NCc2ccc(-c3nc4ccccc4s3)cc2)c1 | -1 | 15 | 0 | -2 | 10 | -3 | · | ·
Cc1cc(Cl)ccc1NC(=S)NCCC(c1ccccc1)c1ccccc1 | 18* | -10 | 0 | -1 | -11 | -8 | -2 | 1
CC1CCCCN1S(=O)(=O)c1ccc(C(=O)Nc2nnc(C3CC3)o2)cc1 (configuration not stated) | 20* | 6 | 1 | 2 | -19 | -4 | 12 | -2
COc1cc(/C=N\N=C2/SC(CC(=O)O)C(=O)N2c2ccc(O)cc2)ccc1O (configuration not stated) | 0 | -10 | 4 | 3 | 5 | -7 | · | ·
COc1c(N2CCN(C(=S)NC3CC4CCC3C4)C(C)C2)c(F)cc2c(=O)c(C(=O)O)cn(C3CC3)c12 (configuration not stated) | 21* | -2 | 0 | -1 | 5 | -2 | 38* | -5
O=C(CCC(=O)N1CCOCC1)Nc1ccc(Cl)c(Cl)c1 | -1 | 9 | 2 | -1 | 5 | -1 | · | ·
O=[N+]([O-])c1cc(Cl)cc(/C=N/NC(=S)Nc2ccc(S(=O)(=O)N3CCOCC3)cc2)c1O | 19* | -1 | 3 | 3 | 19 | -3 | 19* | 0
COc1ccccc1NC(=O)CN1CCN(c2ccccc2)CC1 | -2 | -6 | 0 | -2 | 6 | -8 | · | ·
C=CCN=C1NC(c2ccc(C(F)(F)F)cc2)C(C(=O)OC)=C(C)N1C (configuration not stated) | · | · | 1 | · | · | · | · | ·
O=C(N/N=C/C=C\c1ccccc1[N+](=O)[O-])c1ccncc1 | -3 | 3 | 3 | 0 | 9 | -7 | · | ·
Cn1ccc2cc3c(cc21)CCN3C(=O)Nc1cccnc1 | 35* | -3 | 4 | 1 | 8 | -10 | 0 | -1
O=C(NCCCO)/C(=C\c1ccco1)NC(=O)c1ccco1 | -2 | 6 | 3 | -1 | -1 | -2 | · | ·
COc1cc(OC)cc(C(=O)N[C@H](C(=O)OCC(=O)N2CCN(S(=O)(=O)c3ccc(C)cc3)CC2)C(C)C)c1 | · | · | 0 | · | · | -2 | · | ·
COc1cccc(-n2nnc3c(=O)n(Cc4ccc(Cl)cc4)cnc32)c1 | 2 | 12 | 1 | 3 | -12 | -1 | · | ·
COC(=O)C(NC(=O)CCc1nnc2ccc(N3CCC(C)CC3)nn12)C(C)C (configuration not stated) | 31* | 5 | 0 | 1 | 7 | 1 | -4 | -2
O=C(CSc1nnc(Nc2ccccc2F)s1)NCc1ccco1 | · | · | 0 | · | · | -8 | · | ·
COc1cc([N+](=O)[O-])cc(/C=N/NC(=O)C(C)Nc2cccc(C)c2)c1O (configuration not stated) | 22* | 8 | -1 | 6 | -20 | -5 | 9 | -6
CCC(=O)c1ccc(OCC(O)CNC2CCCC2)cc1 (configuration not stated) | 2 | 5 | -1 | -1 | 9 | -3 | · | ·
SMILES | PP1 inh | EBNA-1 inhibitor | MsrA inhibitor | PP5 primary | ZTA counter | bovine MsrA act | PP1 inh confirm | PP5 inh counter
C[C@]12C=CC(=O)C=C1CC[C@@H]1C2=CC[C@]2(C)[C@@H](C(=O)CN3CCN(c4cc(N5CCCC5)nc(N5CCCC5)n4)CC3)CC[C@@H]12 | 26* | -1 | 1 | 13* | -10 | 1 | 50* | 25*
CC(=O)Nc1ccc(NC(=O)c2ccc(COc3ccccc3)cc2)cc1 | 0 | 0 | 0 | 3 | 7 | -3 | · | ·
Cn1cccc1C(=O)N1CCN(S(=O)(=O)c2ccccc2)CC1 | 50* | 13 | -1 | 0 | 8 | -7 | -2 | 0
CN(C(=O)c1cccc(NC(=O)Cc2ccc(NC(=O)C3CCN(C(=O)C4CC4)CC3)cc2)c1)C1CCCC1 | · | · | -1 | · | · | -3 | · | ·
Cc1nn(CCc2nn[nH]n2)c2nc(-c3ccc(C4CCCCC4)cc3)cc(C(F)(F)F)c12 | 18* | 4 | 0 | 5 | 20 | -8 | 26* | 3
O=C(NCc1cccs1)C1C(=O)Nc2ccccc2C(=O)N1Cc1ccccc1 (configuration not stated) | · | · | 0 | · | · | · | · | ·
Cc1ccc(Oc2nnc(-c3ccc(C)cc3)c3ccccc23)cc1 | 41* | -6 | -1 | 2 | -11 | -10 | -8 | -8
CC[n+]1c(/C=C(\C)Nc2ccccc2)sc2ccccc21 | -2 | 0 | -1 | 2 | -8 | -5 | · | ·
Cc1csc2nc(O)c(C(=O)NCCCc3ccccc3)c(=O)n12 | 20* | 1 | -1 | 1 | 6 | -5 | 13 | -5
Cc1nn(-c2ccccc2)c2sc(C(=O)NNC(=O)COc3ccccc3)cc12 | 23* | 1 | -1 | 1 | 2 | 0 | 22* | 0
COC(=O)c1cc2c(c3c4cc(F)ccc4n(S(=O)(=O)c4cccc(C)c4)c13)C(=O)N(Cc1ccco1)C2 | · | · | 1 | · | · | · | · | ·
COc1cc(Br)c(/C=C/c2ccc3cccc(O)c3n2)cc1OC | 4 | -7 | 0 | 1 | -11 | -3 | · | ·
Cc1cccnc1Nc1nc(-c2ccccn2)cs1 | 28* | -1 | 0 | 6 | -6 | 0 | 36* | 5
CCOc1cc(Br)cc(/C=N/NC(=O)c2cccnc2)c1O | 22* | -3 | 0 | 2 | -1 | -3 | 19* | -4
O=C(NC(C(=O)N/N=C/c1cc([N+](=O)[O-])ccc1O)c1n[nH]c(=O)c2ccccc12)c1ccccc1 (configuration not stated) | 27* | -10 | 4 | 4 | 21 | -2 | 18* | 1
